Screens: PubChem, National Center for Advancing Translational Sciences (NCATS)
SMN2 splice enh = SMN2 splice variant enhancement; AID 1458; actives 2.8% (n = 210,000); HEK293 SMN2-luciferase splicing reporter, luminescence, 30-36 h; Potency, µM (top dose mostly 46.1 µM), actives largely listed as activators; note: nearly all actives have a fitted effect of over 55% in size
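HEK293 cells carry an SMN2 […]–luciferase reporter in which exon 7 inclusion puts luciferase in frame. Cells were plated 10-12 h before compound addition, then incubated 30-36 h at 37C. ONE-Glo luminescence was read; sodium butyrate at 4.5 mM final served as control.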
NPC1 promoter act = activators of NPC1 promoter. Huh7 NPC1 promoter luciferase reporter, 24 h. Potency, µM (top dose mostly 9.22 µM), usual class: activators. actives 2.4% (n = 320,000). AID 485313; note: nearly all actives have a fitted effect of over 60% in size
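Huh7 reporter cells (NPC1 promoter driving luciferase) are dosed with compound for 24 h at 37 °C, 5% CO2; luciferase detection reagent is then added and luminescence measured after 10 min at ambient temperature.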
Rab9 prom act = activates the Rab9 promoter; Huh7 Rab9 promoter-luciferase reporter, luminescence, 24 h; Potency, µM (highest dose often 9.22 µM), usual class: activators; actives 2.8% (n = 320,000); note: nearly all actives have a fitted effect of over 60% in size
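Stable Rab9-luc Huh7, 1500 cells/well, 2 h settle; cmpd in DMSO, 24 h, 37 °C/5% CO2; luciferase reagent 10 min RT; luminescence.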
ELG1 genotoxic = inducers of genotoxicity in HEK293T ELG1-luciferase cells; actives 1.3% (n = 330,000); Potency, µM (doses to about 46 µM), actives largely listed as activators; HEK293T ELG1-luciferase reporter, luminescence, 16 h; note: nearly all actives have a fitted effect of over 60% in size
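Cells (2,000/well) expressing the ELG1-luciferase fusion are dosed by pin tool and kept 16 hr at 37 °C, 5% CO2. Signal comes from ONE-Glo luciferase reagent after 30 min at room temperature.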
ELG1 DNA repair = blocks ELG1-dependent DNA repair in HEK293T cells | actives 2.3% (n = 330,000) | HEK293T ELG1-luciferase reporter, luminescence, 16 h; DNA damage induced by 5-fluorouridine | AID 504467 | Potency, µM (titrated, usually from 46.1 µM), usual class: inhibitors; note: nearly all actives have a fitted effect of over 55% in size
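HEK293T cells expressing luciferase-tagged ELG1 (2,000/well) received 5-Fluorouridine plus compound or DMSO for 16 hr at 37 °C. Luciferase was read by ONE-Glo luminescence after 30 min at room temperature.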
FLuc modulator = inhibits or activates purified firefly luciferase, miR-21 counter-screen | purified FLuc, Km substrates, luminescence inhibition | AID 588342 | Potency, µM (titrated, usually from 57.5 µM), actives largely listed as inhibitors | actives 6.9% (n = 360,000); note: nearly all actives have a fitted effect of over 55% in size
Target sequence (P08659 whole entry, looked up): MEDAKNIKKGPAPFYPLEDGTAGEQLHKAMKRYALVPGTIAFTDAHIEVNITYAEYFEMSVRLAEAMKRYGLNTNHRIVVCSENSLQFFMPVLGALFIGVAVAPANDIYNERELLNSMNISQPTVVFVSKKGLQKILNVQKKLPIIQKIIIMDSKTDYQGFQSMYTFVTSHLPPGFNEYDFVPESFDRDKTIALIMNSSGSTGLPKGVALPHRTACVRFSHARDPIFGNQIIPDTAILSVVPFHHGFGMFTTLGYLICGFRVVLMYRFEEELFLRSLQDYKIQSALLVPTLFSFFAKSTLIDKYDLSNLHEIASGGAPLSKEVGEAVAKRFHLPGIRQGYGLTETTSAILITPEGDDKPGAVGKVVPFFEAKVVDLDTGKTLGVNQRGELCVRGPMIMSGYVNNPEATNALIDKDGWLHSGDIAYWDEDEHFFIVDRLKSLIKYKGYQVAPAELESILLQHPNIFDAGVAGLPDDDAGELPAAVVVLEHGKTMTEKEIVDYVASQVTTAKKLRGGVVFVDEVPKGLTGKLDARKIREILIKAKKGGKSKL
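Purified P. pyralis luciferase (10nM final) with 10uM D-luciferin and 10uM ATP (Km levels) in 50mM Tris acetate pH 7.5, 10mM Mg acetate, 0.01% Tween-20, 0.05% BSA; qHTS 6-point titration, ~60 µM downward; luminescence read.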
Numbers stand for hits; i = inactive; ? = inconclusive; nt = no result given; [ ] = another dose, or the depositor's remark. This is a sample that favours compounds with a hit; in the whole collection about 9.4% have one here. Calls come from the whole dose curve; as a rule, active = well fitted curve in the direction sought with a large enough effect; inconclusive = small, poorly fitted or top-dose-only effect, or another doubt; inactive = no such curve, though single readings can be large; an effect the other way counts as inactive or inconclusive.

SMILES	SMN2 splice enh	NPC1 promoter act	Rab9 prom act	ELG1 genotoxic	ELG1 DNA repair	FLuc modulator
Cc1ccc(N2C(=O)c3ccccc3NC2c2ccccc2O)cc1 (centres undefined)	nt	2.51µM	0.891µM	?	?	?
COc1ccc(Cl)cc1NC(=O)CCc1c(C)nc2c(c1C)c(=O)n(C)c(=O)n2C	i	nt	nt	nt	nt	i
Cc1ccc(NC(=O)c2ccc(CNc3c(N4CCOCC4)c(=O)c3=O)cc2)cc1	i	i	i	i	i	15µM
CC(C)Cc1cc(C(=O)NCc2cccs2)no1	13µM	?	?	16µM	?	15µM
Cc1ccc(C(=O)OC(C(=O)O)C(OC(=O)c2ccc(C)cc2)C(=O)O)cc1 (centres undefined)	nt	i	i	i	i	nt
c1coc(CNc2nc3ccccc3s2)c1	nt	1.58µM	?	?	?	7.57µM
CCN(CC)c1ccc(/C=N/NC(=O)OC(C)(C)C)cc1	nt	?	2.82µM	?	?	10.7µM
O=c1oc(-c2cccs2)nc2scc(-c3cccs3)c12	11µM	i	i	i	?	7.6µM
c1cncc(CNc2ncncc2-c2ccc3c(c2)OCO3)c1	i	nt	nt	nt	nt	nt
CCOCCCn1c(SCC(=O)Nc2ccccc2Cl)nc2c(oc3ccccc32)c1=O	i	nt	nt	nt	nt	i
NC(=O)CSc1ncc2c(n1)-c1ccccc1N(Cc1ccc(Cl)cc1)S2(=O)=O	nt	nt	nt	nt	nt	i
S=C(NCCc1ccccc1)Nc1cccc2cnccc12	i	i	i	i	1.5µM	i
CCN(CC(=O)Nc1cc(Cl)cc(Cl)c1)CC(=O)NC1CCS(=O)(=O)C1 (centres undefined)	nt	nt	nt	i	i	nt
Cc1cc(=O)n(CC(=O)N2CCCc3ccccc32)c2c1c(C)nn2-c1cccc(F)c1	nt	nt	nt	nt	nt	i
N#C/C(=C\c1ccc(OCc2ccc(Cl)cc2Cl)cc1)c1nc2ccccc2[nH]1	i	nt	nt	nt	nt	i
NC(=S)c1ccc[n+]([C@@H]2O[C@@H](COP(=O)([O-])OP(=O)(O)OC[C@H]3O[C@@H](n4cnc5c(N)ncnc54)[C@H](OP(=O)(O)O)[C@@H]3O)C(O)C2O)c1 (some centres undefined)	nt	i	i	nt	nt	nt
CC(=O)c1ccc(N2CCN(C(=O)c3cc(-c4cccnc4)nc4ccc(Br)cc34)CC2)cc1	i	i	i	i	16µM	11µM
Cc1c(CCC(=O)O)c(=O)oc2cc3oc4c(c3cc12)CCCC4	nt	i	i	i	?	6µM
COc1ccc(-n2nnc3c(SCC(=O)NCC4CCCO4)ncnc32)cc1 (centres undefined)	i	i	i	i	i	11µM
O=C1C2C(C(=O)N1CCN1CCN(Cc3ccc([N+](=O)[O-])cc3)CC1)[C@H]1C=C[C@@H]2C1 (some centres undefined)	nt	i	i	i	16µM	i
Cc1nc2c3cc(F)ccc3n(Cc3ccc(F)cc3)c2s1	i	i	i	i	i	i
CC(=O)Nc1ccc(NC(=O)C(C)OC(=O)c2ccccc2NS(=O)(=O)c2cccs2)cc1 (centres undefined)	nt	i	i	i	i	i
COCCCNc1nc(N)c([N+](=O)[O-])c(Nc2ccccc2OC)n1	nt	i	i	i	?	i
c1cncc(-c2nc(-c3ccco3)cs2)c1	?	i	i	i	?	?
Nc1ncnc2c([C@@H]3O[C@@H](CO)[C@H](O)[C@@H]3O)nsc12	i[9.22 µM]	nt	nt	nt	nt	nt
SMILES	SMN2 splice enh	NPC1 promoter act	Rab9 prom act	ELG1 genotoxic	ELG1 DNA repair	FLuc modulator
CCCOc1ccc(C2C(=O)N(C3CCCCC3)CC(=O)N2CCc2ccccc2)cc1OC (centres undefined)	nt	nt	nt	nt	nt	i
C=CCNc1oc(/C=C/c2ccccc2)nc1C#N	11.2µM	2.51µM	2.24µM	?	?	4.78µM
COc1cc(C2Nc3ccccc3C(=O)N2c2ccc3c(c2)OCCO3)ccc1OCC(C)C (centres undefined)	3.16µM	1µM	0.562µM	1.84µM	?	15.1µM
COc1cccc(-c2nnn(CC(=O)N3CCCCC3)n2)c1	nt	i	i	i	?	i
COc1ccc(/C=C/C(=O)c2ccccc2O)cc1CN1CCOCC1	i	i	i	i	?	i
O=C(CSc1ccc(Cl)cc1)Nc1ccc(-c2nc3ccccc3[nH]2)cc1	7.94µM	i	?	i	?	i
COc1ccc2[nH]c(=O)c(CN(C(=O)c3cccc(Cl)c3)c3cccc(C)c3)cc2c1	i	nt	nt	nt	nt	i
O=C(Nc1ccccc1F)C(Cc1ccccc1)N1Cc2ccccc2C1=O (centres undefined)	nt	nt	nt	nt	nt	i
CCN(CC)CCNC(=O)c1ccc(NC(=O)c2cn(-c3ccccc3)nc2-c2cccs2)cc1	i	i	i	i	i	8.5µM
COc1cc(NC(=O)c2ccc3c(c2)OCO3)c2ncccc2c1	i	i	i	i	?	1.9µM
C/C(=N\NC(=O)Cc1csc(N2CCOCC2)n1)c1ccccc1	i	i	i	i	i	i
Cc1ccc(NC(=O)c2oc3ccccc3c2COC(C)C)cc1S(=O)(=O)N1CCOCC1	nt	nt	nt	i	18µM	nt
Cc1ccc(OCC(=O)NC2=NCCS2)cc1	i	i	i	i	i	11µM
C(=N\Nc1nc2ccccc2s1)/c1ccccn1	nt	i	i	?	?	0.076µM
CCCCCN=C(C)c1c(O)c2ccccc2oc1=O	nt	?	?	?	?	17µM
COc1ccc(NC(=S)N2CCCC(c3nc4ccc(C)cc4[nH]3)C2)cc1 (centres undefined)	nt	i	i	i	i	13µM
CCOC(=O)c1ccc(Nc2ncnc3c2cnn3C)cc1	nt	i	i	i	i	i
COc1ccc2nc(NC(=O)CSc3nnc(C)s3)sc2c1	i	2.5µM	?	21µM	?	?
O=[N+]([O-])c1ccc2nc(C(O)C(O)c3nc4ccc([N+](=O)[O-])cc4[nH]3)[nH]c2c1 (centres undefined)	nt	i	i	i	i	i
O=C(Nc1ccc(C(=O)N2CCOCC2)cc1)c1cc(-c2cccnc2)nc2ccc(Br)cc12	i	i	i	i	9.2µM	?
NC(=O)c1ccccc1	i	i	i	i	i	i
COC(=O)[C@@H](C)NC(=O)c1ccc2oc(CCc3ccccc3)nc2c1	nt	4µM	2.5µM	?	?	21µM
COc1ccc(OC)c(CCNC(=O)c2ccc3c(=O)[nH]c4c(C(=O)NC(C)C)sc(=S)n4c3c2)c1	nt	i	i	i	10µM	i
CCC(O)c1cc2c(cc1NC(=O)c1ccc(C)cc1)OCCO2 (centres undefined)	i	i	i	i	i	?
O=S(=O)(c1cccc(-c2nc3n(n2)Cc2ccccc2-3)c1)N1CCCCC1	i	i	i	i	i	?
SMILES	SMN2 splice enh	NPC1 promoter act	Rab9 prom act	ELG1 genotoxic	ELG1 DNA repair	FLuc modulator
CCCn1cnc2c(sc3nc4c(cc32)CSC(C)(C)C4)c1=O	13µM	2.8µM	1.6µM	4.6µM	?	?
O=c1c2ccccc2ncn1CCCOc1ccccc1[N+](=O)[O-]	nt	4µM	3.5µM	?	?	15µM
COc1cc(C2C(=O)N(C3CCCCC3)CC(=O)N2CCC2=CCCCC2)ccc1OC(C)C (centres undefined)	nt	nt	nt	nt	nt	i
O=C(CCN1C(=O)c2ccccc2C1=O)Nc1ccc(-c2nc3ccccc3s2)cc1	nt	1.3µM	0.4µM	10µM	?	?
CCc1cccc(NC(=O)c2ccc(Br)o2)c1	i	i	i	i	?	i[2.3 µM]
CN1CCN(c2cnn(-c3ccccc3)c(=O)c2Br)CC1	?	i	i	i	?	i
CCOC(=O)c1ccc(NC(=O)CCc2nc(-c3ccc(C)cc3)no2)cc1	i	i	i	23µM	i	i
COc1ccc(N2CC(C)Cn3c2nc2c3c(=O)n(Cc3ccccc3)c(=O)n2C)c(OC)c1 (centres undefined)	i	i	i	i	18µM	i
